Assay outcomes: PubChem, National Center for Advancing Translational Sciences (NCATS)
BAZ2B block: inhibitors of human BAZ2B bromodomain; Q9UIF8; AlphaScreen BAZ2B-H3K14Ac peptide displacement; Potency, µM (top dose mostly 114 µM), without a hit: top-dose activity change, negative = inhibition, hits mostly inhibitors; 4.4% of 360,000 active; AID 504333; further: on the % scale 0 is the no-effect control and ±100 the full control effect; nearly all actives have a fitted effect of over 60% in size
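AlphaScreen displacement: compounds (up to 110uM) incubated 30 min at room temperature with a preformed 50 nM BAZ2B/50 nM biotinylated H3K14Ac peptide complex in PBS pH 7.4 with Tween-20. Donor and acceptor beads at 10 ug/mL final added, 20 min light-protected before reading.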
HP1b chromo inh: HP1-beta chromodomain-methylated histone interaction inhibition | P83916 | AlphaScreen HP1-beta / biotin-H3K9me3 peptide binding | Potency, µM (doses to about 114 µM), for inactives: top-dose activity change, negative = inhibition, usual class: inhibitors | 0.56% of 390,000 active; further: nearly all actives have a fitted effect of over 70% in size
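Compound inhibition of the preformed complex between 50 nM HP1-beta and 50 nM biotinylated H3K9me3 peptide was read by AlphaScreen. Buffer was PBS pH 7.4 with 0.01% Tween-20. Incubations ran 30 min at room temperature, with 10 ug/mL donor/acceptor beads.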
JMJD2A Tudor: inhibitors of human JMJD2A Tudor domain. AID 504339. 4.4% of 390,000 active. AlphaScreen JMJD2A-Tudor / H3K4me3 peptide binding. O75164. Potency, µM (top dose mostly 114 µM), inactives show at the top dose activity change, negative = inhibition, actives largely listed as inhibitors; further: on the % scale 0 is the no-effect control and ±100 the full control effect; nearly all actives have a fitted effect of over 50% in size
Target sequence (O75164 whole entry, looked up, the tested form may be a part): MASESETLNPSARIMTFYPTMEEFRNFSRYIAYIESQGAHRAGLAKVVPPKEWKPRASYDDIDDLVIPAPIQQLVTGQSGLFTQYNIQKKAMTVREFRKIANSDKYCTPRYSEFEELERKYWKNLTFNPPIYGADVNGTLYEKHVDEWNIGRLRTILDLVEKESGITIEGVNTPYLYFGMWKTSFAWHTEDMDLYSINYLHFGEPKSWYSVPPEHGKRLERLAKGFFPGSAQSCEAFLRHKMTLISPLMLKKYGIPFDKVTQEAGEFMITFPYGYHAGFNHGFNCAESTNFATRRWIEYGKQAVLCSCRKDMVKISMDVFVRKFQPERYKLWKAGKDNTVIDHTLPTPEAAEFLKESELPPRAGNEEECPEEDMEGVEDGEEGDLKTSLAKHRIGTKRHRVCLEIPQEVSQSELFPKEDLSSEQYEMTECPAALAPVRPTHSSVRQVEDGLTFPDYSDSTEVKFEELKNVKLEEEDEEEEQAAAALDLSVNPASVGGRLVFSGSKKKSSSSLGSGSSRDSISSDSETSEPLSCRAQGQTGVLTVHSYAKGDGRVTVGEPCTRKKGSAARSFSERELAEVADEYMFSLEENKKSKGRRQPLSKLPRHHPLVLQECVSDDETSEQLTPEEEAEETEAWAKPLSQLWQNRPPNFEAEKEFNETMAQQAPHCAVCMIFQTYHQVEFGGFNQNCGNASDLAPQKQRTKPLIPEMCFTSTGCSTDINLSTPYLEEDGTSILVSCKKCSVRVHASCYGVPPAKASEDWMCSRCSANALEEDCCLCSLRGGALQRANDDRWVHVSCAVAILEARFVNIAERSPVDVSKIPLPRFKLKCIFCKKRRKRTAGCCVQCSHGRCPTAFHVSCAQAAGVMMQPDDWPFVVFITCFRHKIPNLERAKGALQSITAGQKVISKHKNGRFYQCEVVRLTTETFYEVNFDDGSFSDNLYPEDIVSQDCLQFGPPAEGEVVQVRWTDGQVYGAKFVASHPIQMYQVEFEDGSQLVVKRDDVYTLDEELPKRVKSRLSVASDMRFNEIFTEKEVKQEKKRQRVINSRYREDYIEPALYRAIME
L3MBTL1 block: L3MBTL1 (human) inhibition. AID 485360. Q9Y468. AlphaScreen L3MBTL1–H3K9me1 peptide binding. Potency, µM (series often up to 57.1 µM), for the others: at the top dose activity, negative = inhibition, usual class: inhibitors. 0.66% of 230,000 active; further: on the % scale 0 is the no-effect control and ±100 the full control effect; nearly all actives have a fitted effect of over 60% in size
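Read-out is AlphaScreen signal from streptavidin donor and nickel chelate acceptor beads (10 ug/mL final each) bridging L3MBTL1 (50 nM) and biotinylated K9-monomethylated H3(1-15) peptide (75 nM), after 30 min compound exposure at room temperature.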
PLK1 PBD block: blocks phosphopeptide binding to human PLK1 polo-box domain; 2.8% of 360,000 active; Plk1 PBD binding of FITC phosphopeptide, fluorescence polarization; P53350; Potency, µM, for the others: max response, negative = inhibition, hits mostly inhibitors; further: series mostly up to about 57 µM; on the % scale 0 is the no-effect control and ±100 the full control effect; nearly all actives have a fitted effect of over 65% in size
VDR inhibitor: vitamin D3 receptor (human) inhibition | P11473 | VDR-SRC2-3 peptide fluorescence polarization, 2 h | 0.93% of 400,000 active | AID 504847 | Potency, µM, for the others: max response, negative = inhibition, hits mostly inhibitors; further: on the % scale 0 is the no-effect control and ±100 the full control effect
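Reagent solutions, kept cold and dark, are dispensed first; compounds are then pinned in at 23 nl, plates briefly spun, and incubated 2 h at ambient temperature. Inhibition of VDR–SRC2-3 peptide binding is read by fluorescence polarization.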
TbPYK inh: confirmation of Trypanosoma brucei pyruvate kinase inhibitors; shares compounds with PLK1 PBD block; 67% of 890 active; recombinant TbPYK, Kinase-Glo ATP luminescence; Potency, µM (highest dose often 76.9 µM), without a hit: top-dose activity change, negative = inhibition, usual class: inhibitors; further: on the % scale 0 is the no-effect control and ±100 the full control effect; nearly all actives have a fitted effect of over 70% in size
TbPYK orthogonal: TbPYK inhibition, orthogonal confirmation | shares compounds with PLK1 PBD block | recombinant TbPYK, ADP-Glo luminescence, 60 min | Potency, µM (series often up to 76.9 µM), inactives show at the highest dose activity change, negative = inhibition, hits mostly inhibitors | 62% of 890 active; further: on the % scale 0 is the no-effect control and ±100 the full control effect; nearly all actives have a fitted effect of over 75% in size
Active calls of the source: *; u = inconclusive; x = not tested or not shown; [ ] = dose if it differs, or a comment. This is a sample that favours compounds with a hit; in the whole collection about 6.9% have one here. The call rests on the fitted dose curve; in most records, active means well fitted curve in the direction sought with a large enough effect; inconclusive means small, poorly fitted or top-dose-only effect, or another doubt; inactive means no such curve, though single readings can be large; an effect the other way counts as inactive or inconclusive. Potency means the concentration at half of the fitted maximal effect.

SMILES	BAZ2B block	HP1b chromo inh	JMJD2A Tudor	L3MBTL1 block	PLK1 PBD block	VDR inhibitor	TbPYK inh	TbPYK orthogonal
Cc1cc(N2CCCCC2)ccc1C=C1C(=O)N(C)C(=S)N(C)C1=O	35µM*	u	u	-18%	3.4µM*	u	20µM*	u
COc1ccc(OC)c(N2C(=O)NC(=O)/C(=C/c3ccc([N+](=O)[O-])s3)C2=O)c1	40µM*	32µM*	28µM*	x	4.7µM*	u	4.5µM*	7.1µM*
CN(C(=O)Cc1ccc(Cl)c(Cl)c1)[C@H](CN1CCCC1)c1cccc(N=C=S)c1	x	x	x	x	x	-4%	x	x
COc1ccc(/C=C2\C(=O)NC(=S)N(C)C2=O)cc1C	u	8.9µM*	4µM*	1%	1.2µM*	45µM*	u	u
CCOC(=O)[C@]12Cc3ccccc3[C@H]1N(C(C)C)C(=O)c1ccccc12	x	x	x	x	u	x	22µM*	32µM*
Cc1ccc(/C=C2\C(=O)NC(=S)N(c3cccc(F)c3)C2=O)o1	50µM*	u	45µM*	u	2.7µM*	-9%	16µM*	25µM*
O=C1NC(=O)C(=Cc2ccc(N3CCOCC3)cc2)C(=O)N1	-3%	50%	0%	4%	9.5µM*	26%	25µM*	u
O=C1NC(=O)C(=Cc2c(Cl)cccc2Cl)C(=O)N1	x	47%	-6%	x	4.7µM*	u	25µM*	35µM*
O=[N+]([O-])c1cc(O)c(O)c([N+](=O)[O-])c1	u	20%	-21%	-7%	-2%	10%	x	x
O=c1c2ccccc2[se]n1-c1ccccc1	1.4µM*	u	8.9µM*	-6%	3µM*	7.1µM*	8.9µM*	6.3µM*
COc1ccc(CCn2c(O)c(C=Nc3ccc(F)cc3)c(=O)[nH]c2=O)cc1OC	-3%	20%	-24%	1%	-13%	-5%	x	x
COc1ccc(OC)c(N2C(=O)CC(=O)NC2=O)c1	-21%	35%	-12%	x	-22%	1%	x	x
CC(C)C[C@H]1C(=O)N2CCC[C@@H]2[C@]2(O)O[C@](NC(=O)[C@H]3C=C4c5cccc6[nH]c(Br)c(c56)C[C@H]4N(C)C3)(C(C)C)C(=O)N12	x	x	x	x	x	-13%	x	x
Cc1oc(-c2ccccc2)nc1CN1C(=O)CN=C(c2ccccc2)c2ccccc21	u	-1%	u	-6%	5%	-7%	x	x
Cc1ccsc1/C=C1\C(=O)NC(=S)N(C)C1=O	u	6%	89µM*	-11%	3µM*	u	11µM*	18µM*
CCOc1cc(C=C2C(=O)NC(=O)NC2=O)ccc1OCC(=O)N1CCOCC1	-5%	53%	-8%	-2%	u	u	x	x
O=[N+]([O-])c1cccc(NP(=O)(N2CC2)N2CC2)c1	x	17%[57 µM]	-3%	x	4%	6%	x	x
O=P(O)(O)c1ccccc1OCCOCCOCCOCCOc1ccccc1P(=O)(O)O	-34%	47%	-8%	x	0%	-7%	x	x
COc1cc(C=C2C(=O)NC(=O)NC2=O)cc(OC)c1OC	-10%	19%	-9%	7%	11µM*	u	14µM*	28µM*
CCN1C(=O)/C(=C/c2ccc3c(c2)CCN3CCCCl)C(=O)NC1=S	40µM*	u	35µM*	u	1.5µM*	-5%	u	u
O=C(Cc1coc2cc3c(cc12)CCC3)OCC(=O)N1CCCC1=O	u	57%	12%	x	-4%	-9%	x	x
CCON=O	x	x	x	x	x	0%	x	x
CSc1ncc(/C=C2/C(=O)NC(=O)N(C)C2=O)cn1	-28%	-19%	-9%	-1%	11µM*	u	u	u
CC(=O)Nc1ccc(C=C2C(=O)NC(=O)NC2=O)cc1	x	40%	-9%	x	-29%	u	16µM*	18µM*
O=C1CC=C2C3CC4N(CCC45c4cc(O)c(O)cc4N1C25)CC3=CCBr (configuration not stated)	x	u	3.5µM*	x	5.3µM*	10%	7.9µM*	13µM*
SMILES	BAZ2B block	HP1b chromo inh	JMJD2A Tudor	L3MBTL1 block	PLK1 PBD block	VDR inhibitor	TbPYK inh	TbPYK orthogonal
NNc1n[nH]c(=S)n1N	u	53%	-10%	x	9%	-21%	x	x
CCOP(=O)(OCC)C(NC(=O)c1cccc(C)c1)C(Cl)(Cl)Cl (configuration not stated)	7%	34%	-10%	8%	-5%	u	x	x
CCN(CC)c1ccc(C=C2C(=O)NC(=S)NC2=O)cc1	50µM*	u	45µM*	-12%	2.7µM*	u	16µM*	14µM*
O=C(Nc1ccc(Cl)c(Cl)c1)c1ccco1	u	35%	7%	12%	-4%	2%	x	x
CC(=O)OC1CC[C@]2(C)C(CCC3C2CC[C@]2(C)C(C4=CC(=O)OC4)C(OC(C)=O)CC32O)C1 (some centres not stated)	x	x	x	x	x	13%	x	x
C[N+]12CCC(CC1)C(=C(c1ccccc1)c1ccccc1)C2	4%	12%	-13%	11%	-16%	-1%	25µM*	40µM*
